From PubChem BioAssay (NCI)
Compounds without any hit were thinned out: in the full panel of roughly 83,000, 20% have a hit.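 Interpretation: 100, growth as untreated; towards 0, rising growth inhibition; 0, no net growth; 0 to -100, cell death. Compounds scoring below 10 were considered active.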 Activity calls are given as the source filed them.

What was measured:
Assay in all cases: NCI-60 one-dose screen, 48 h (100 = growth as untreated, 0 = no growth, -100 = all killed)
Details in all cases: 10 µM unless noted
DU-145 prostate = test system: DU-145 prostate
K-562 leukemia = test system: K-562 leukemia
MALME-3M melanoma = test system: MALME-3M melanoma
MDA-MB-231 breast = test system: MDA-MB-231 breast
RXF 393 renal = test system: RXF 393 renal
SF-268 CNS = test system: SF-268 CNS
SF-295 CNS = test system: SF-295 CNS
SF-539 CNS = test system: SF-539 CNS
UACC-257 melanoma = test system: UACC-257 melanoma
M14 melanoma = test system: M14 melanoma

Measured: growth

O=c1[nH]c(-c2ccccc2)nc2sc3cc(O)ccc3c12
inactive: DU-145 prostate 83.6% | K-562 leukemia 25.9% | MALME-3M melanoma 74.1% | MDA-MB-231 breast 101% | RXF 393 renal 82.2% | SF-268 CNS 86.2% | SF-295 CNS 95.3% | SF-539 CNS 82.8% | UACC-257 melanoma 109% | M14 melanoma 75.2%

Cc1cc(N2CCCCC2)cc(C)c1-c1csc(NC(=O)c2ccncc2)n1
inactive: DU-145 prostate 77% | K-562 leukemia 22.1% | MALME-3M melanoma 59.7% | MDA-MB-231 breast 54.5% | RXF 393 renal 77.6% | SF-268 CNS 60% | SF-295 CNS 22.5% | SF-539 CNS 81.1% | UACC-257 melanoma 33.2% | M14 melanoma 57.8%

COc1ccc(/C=C(\C#N)n2nnc3cc(Cl)ccc32)cc1
inactive: MALME-3M melanoma 34.6% | SF-268 CNS 27.6% | UACC-257 melanoma 53%
active: DU-145 prostate -14.9% | K-562 leukemia 8.41% | MDA-MB-231 breast -56.3% | RXF 393 renal -55.2% | SF-295 CNS -20.9% | SF-539 CNS -60.5% | M14 melanoma -19.1%

CCCCCCCCCCCCCCCCCCOc1ccccc1CC(=O)OCC[N+](C)(C)C
active: MDA-MB-231 breast -2.29% | RXF 393 renal -54% | M14 melanoma 6.22%
inactive: DU-145 prostate 36.1% | K-562 leukemia 18.6% | MALME-3M melanoma 26.9% | SF-268 CNS 15% | SF-295 CNS 45.8% | SF-539 CNS 21.3% | UACC-257 melanoma 22.3%

CCOC(=O)C/C(=N\Nc1cc(=O)[nH]c2ccc(Br)cc12)C(=O)OCC
inactive: DU-145 prostate 104% | K-562 leukemia 24.2% | MALME-3M melanoma 90.5% | MDA-MB-231 breast 102% | RXF 393 renal 104% | SF-268 CNS 100% | SF-295 CNS 102% | SF-539 CNS 99.8% | UACC-257 melanoma 111% | M14 melanoma 96.8%

O=C1C(Cl)=C(Nc2ccc(S(=O)(=O)N3CCOCC3)cc2)C(=O)c2ccccc21
inactive: DU-145 prostate 101% | MALME-3M melanoma 71.6% | MDA-MB-231 breast 31.3% | RXF 393 renal 56.4% | SF-268 CNS 78.3% | SF-295 CNS 99.7% | UACC-257 melanoma 66.4% | M14 melanoma 44.2%
active: K-562 leukemia 6.71% | SF-539 CNS 2.06%

Oc1c(I)cc(I)cc1CNCc1ccccn1
inactive: DU-145 prostate 49.9% | K-562 leukemia 20.9% | MALME-3M melanoma 42.5% | MDA-MB-231 breast 38.3% | RXF 393 renal 70.2% | SF-268 CNS 36.8% | SF-295 CNS 25.7% | SF-539 CNS 20.2% | UACC-257 melanoma 15.4%
active: M14 melanoma 8.61%

COc1ccc(/C=C(\C#N)n2nnc3cc(F)c(F)cc32)cc1
inactive: DU-145 prostate 47.6% | MALME-3M melanoma 45.6% | MDA-MB-231 breast 64.9% | RXF 393 renal 85.8% | SF-268 CNS 68.6% | SF-295 CNS 72.3% | SF-539 CNS 44.5% | UACC-257 melanoma 81.9%
active: K-562 leukemia 8.72% | M14 melanoma 6.43%

Cc1ccc(C2=Nc3c(N)ncnc3NC(c3cccc(Nc4ccnc5cc(C(F)(F)F)ccc45)c3)C2)cc1 (stereo not given)
inactive: DU-145 prostate 64.9% | MALME-3M melanoma 35.3% | MDA-MB-231 breast 29.6% | SF-268 CNS 40.1% | SF-295 CNS 25% | SF-539 CNS 56.1% | UACC-257 melanoma 51.7% | M14 melanoma 16%
active: K-562 leukemia 5.65% | RXF 393 renal 0.783%

COc1ccccc1CNc1c2ccccc2nc2ccccc12
inactive: DU-145 prostate 50.5% | K-562 leukemia 10.1% | MALME-3M melanoma 45.9% | MDA-MB-231 breast 57.6% | RXF 393 renal 30.6% | SF-268 CNS 65.1% | SF-295 CNS 37.4% | SF-539 CNS 21.2% | UACC-257 melanoma 64.1% | M14 melanoma 40.8%

COc1ccc(/C=N\Nc2nc(SCCC(C)C)nc(-c3ccc(OC)cc3)c2C#N)cc1
inactive: DU-145 prostate 72.8% | K-562 leukemia 82% | MALME-3M melanoma 64.6% | MDA-MB-231 breast 77.6% | RXF 393 renal 80.5% | SF-268 CNS 78.9% | SF-295 CNS 17.4% | SF-539 CNS 24.6% | UACC-257 melanoma 91.6% | M14 melanoma 87.6%

COC(=O)CC[C@H](C)[C@H]1CC[C@H]2[C@@H]3CC[C@@H]4CC5(CC[C@]4(C)[C@H]3CC(=O)[C@]12C)Nc1ccccc1NC5=NC(C)(C)C (stereo not given in full)
inactive: DU-145 prostate 90.2% | K-562 leukemia 42.2% | MALME-3M melanoma 109% | MDA-MB-231 breast 86.7% | RXF 393 renal 84.7% | SF-268 CNS 84.1% | SF-295 CNS 84% | SF-539 CNS 90.8% | UACC-257 melanoma 77.2% | M14 melanoma 84.9%
